From PubChem BioAssay
For some of these results: Potency and affinity values are given separately. Calls of active or inactive are those of the source. Unless noted, the rule behind the calls is not given here.

Tests used:
[1] = antimalarial activity against Dd2 strain (AID 2302;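 active = growth inhibition above 50% at the single 2 µM test dose, taken to imply half-maximal potency below 2 µM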;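 note: 0% = DMSO untreated growth and 100% = chloroquine plus artemisinin killed control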); settings: P. falciparum Dd2 in RBCs, LDH growth readout, 72 h; at 2 µM; stronger effect = higher value
[2] = HepG2 cytotoxicity, primary screen, cytotoxicity control for P. falciparum antimalarial project, cell-based, ATP luminescence (AID 2303;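 active = inhibition above 50%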;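 note: 0% = DMSO wells and 100% = digitonin-killed cells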); settings: HepG2 viability, 24-48 h, at 10 µM, stronger effect = higher value
[3] = target: L-lactate dehydrogenase (Plasmodium falciparum (isolate CDC / Honduras)) (UniProt Q27743); experiment: PfLDH activity inhibition – cell lysate, 3D7 strain, counter-screen for P. falciparum growth inhibition project (AID 2304);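 note: 0% = vehicle and 100% = reference inhibitor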; settings: P. falciparum 3D7 crude extract, LDH APAD/NBT absorbance; at 2 µM; stronger effect = higher value
[4] = inhibition of 3D7 malaria parasite growth – strain 3D7 (AID 2306);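 note: 0% = DMSO wells and 100% = chloroquine plus artemisinin control wells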; settings: P. falciparum 3D7 erythrocytic growth, LDH absorbance, 72 h; at 2 µM; stronger effect = higher value
[5] = target: Calcium-dependent protein kinase 1 (Plasmodium falciparum (isolate 3D7)) (UniProt P62344); experiment: PfCDPK1 kinase inhibitors, biochemical, TCAMS library (AID 1159585; cut-off not given, nearly all actives have IC50 up to about 0.98 µM;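 note: inhibitors leave more ATP so luminescence rises with inhibition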); settings: recombinant PfCDPK1, Kinase-Glo ATP depletion luminescence
[6] = target: Plasmodium falciparum protein kinase 6 (PK6, PF3D7_1337100) (UniProt Q8IDW1); experiment: PfPK6 kinase inhibitors, biochemical, TCAMS library (AID 1159586); settings: recombinant PfPK6, Kinase-Glo ATP depletion luminescence
[7] = target: Protein kinase 7 (PK7), Plasmodium falciparum 3D7 (PF3D7_0213400) (UniProt Q7YTF7); experiment: inhibition of Plasmodium PK7 catalytic activity – biochemical, TCAMS antimalarial set, Kinase-Glo luminescence (AID 1159587); settings: recombinant PfPK7, Kinase-Glo ATP depletion luminescence
[8] = target: Calcium-dependent protein kinase 4 (Plasmodium falciparum (isolate 3D7)) (UniProt Q8IBS5); experiment: PfCDPK4 kinase inhibitors, biochemical, TCAMS library (AID 1159588; cut-off not given, nearly all actives have IC50 up to about 0.91 µM); settings: recombinant PfCDPK4, Kinase-Glo ATP depletion luminescence
Calcium-dependent protein kinase 4 (Plasmodium falciparum (isolate 3D7)), sequence (Q8IBS5 whole entry, looked up): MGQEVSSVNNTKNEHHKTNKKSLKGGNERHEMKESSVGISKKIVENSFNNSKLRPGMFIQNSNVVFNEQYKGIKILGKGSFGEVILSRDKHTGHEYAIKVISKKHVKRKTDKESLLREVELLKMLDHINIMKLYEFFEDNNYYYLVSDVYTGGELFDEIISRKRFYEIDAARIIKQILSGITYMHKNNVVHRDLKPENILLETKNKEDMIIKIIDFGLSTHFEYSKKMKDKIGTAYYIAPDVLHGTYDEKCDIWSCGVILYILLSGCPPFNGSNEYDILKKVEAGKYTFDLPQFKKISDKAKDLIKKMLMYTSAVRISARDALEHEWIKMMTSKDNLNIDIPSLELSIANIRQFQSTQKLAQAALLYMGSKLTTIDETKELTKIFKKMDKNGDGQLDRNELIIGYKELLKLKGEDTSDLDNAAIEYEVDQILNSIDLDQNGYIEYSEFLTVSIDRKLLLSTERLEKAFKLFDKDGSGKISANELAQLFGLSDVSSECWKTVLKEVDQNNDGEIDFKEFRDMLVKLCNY

Plasmodium falciparum protein kinase 6 (PK6, PF3D7_1337100), sequence (Q8IDW1 1-305): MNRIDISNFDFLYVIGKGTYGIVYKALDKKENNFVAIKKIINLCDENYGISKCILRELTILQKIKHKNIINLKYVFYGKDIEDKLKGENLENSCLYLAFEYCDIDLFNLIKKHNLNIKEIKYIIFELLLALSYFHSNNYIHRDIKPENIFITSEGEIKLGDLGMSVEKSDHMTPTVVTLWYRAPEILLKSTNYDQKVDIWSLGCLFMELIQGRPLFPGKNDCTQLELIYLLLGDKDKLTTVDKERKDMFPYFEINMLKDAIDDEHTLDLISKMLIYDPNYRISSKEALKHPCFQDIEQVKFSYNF
L-lactate dehydrogenase (Plasmodium falciparum (isolate CDC / Honduras)), sequence (Q27743 whole entry, looked up): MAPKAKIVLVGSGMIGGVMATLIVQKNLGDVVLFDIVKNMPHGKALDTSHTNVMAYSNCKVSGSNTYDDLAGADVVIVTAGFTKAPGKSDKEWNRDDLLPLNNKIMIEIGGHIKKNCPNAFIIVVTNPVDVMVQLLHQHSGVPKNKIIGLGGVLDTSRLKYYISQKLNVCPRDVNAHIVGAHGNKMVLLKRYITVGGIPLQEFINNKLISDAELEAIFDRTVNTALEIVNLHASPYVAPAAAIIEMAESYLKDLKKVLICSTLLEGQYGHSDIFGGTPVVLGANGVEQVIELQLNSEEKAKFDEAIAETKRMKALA
Protein kinase 7 (PK7), Plasmodium falciparum 3D7 (PF3D7_0213400), sequence (Q7YTF7 1-343): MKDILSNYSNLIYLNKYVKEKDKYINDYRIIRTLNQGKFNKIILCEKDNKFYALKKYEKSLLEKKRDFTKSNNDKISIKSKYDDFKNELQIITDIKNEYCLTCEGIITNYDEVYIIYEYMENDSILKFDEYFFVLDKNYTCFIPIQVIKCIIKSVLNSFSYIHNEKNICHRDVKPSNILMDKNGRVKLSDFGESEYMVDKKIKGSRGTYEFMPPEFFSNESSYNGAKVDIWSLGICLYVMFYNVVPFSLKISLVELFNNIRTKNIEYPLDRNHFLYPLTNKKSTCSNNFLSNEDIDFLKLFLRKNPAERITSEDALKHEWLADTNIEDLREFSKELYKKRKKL
Calcium-dependent protein kinase 1 (Plasmodium falciparum (isolate 3D7)), sequence (P62344 whole entry, looked up): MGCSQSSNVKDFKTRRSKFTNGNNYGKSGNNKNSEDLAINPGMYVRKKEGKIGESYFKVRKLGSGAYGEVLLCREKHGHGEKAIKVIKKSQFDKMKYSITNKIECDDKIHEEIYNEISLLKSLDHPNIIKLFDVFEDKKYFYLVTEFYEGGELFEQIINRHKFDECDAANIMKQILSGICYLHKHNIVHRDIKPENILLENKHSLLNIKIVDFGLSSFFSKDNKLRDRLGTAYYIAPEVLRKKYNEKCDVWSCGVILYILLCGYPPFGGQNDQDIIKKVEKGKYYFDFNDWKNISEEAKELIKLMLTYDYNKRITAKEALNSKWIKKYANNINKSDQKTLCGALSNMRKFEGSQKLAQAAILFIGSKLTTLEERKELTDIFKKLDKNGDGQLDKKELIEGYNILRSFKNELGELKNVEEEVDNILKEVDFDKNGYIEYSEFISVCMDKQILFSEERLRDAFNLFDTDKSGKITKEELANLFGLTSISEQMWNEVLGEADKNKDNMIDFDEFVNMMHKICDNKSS

CCCCCn1c(Sc2ccc(C#N)c([N+](=O)[O-])c2)nnc1-c1cccc(Cl)c1
active: growth inhibition [1] 75% | growth inhibition [4] 95%
inactive: inhibition [2] 4% | inhibition [3] -2% | outcome [5] | outcome [6] | outcome [7] | outcome [8]

COC(=O)c1cccc(CNCc2cccc(-c3cccc(-c4nc5c(C)cccc5[nH]4)c3)c2)c1
inactive: growth inhibition [1] 47% | inhibition [2] -1% | inhibition [3] 3% | outcome [5] | outcome [6] | outcome [7] | outcome [8]
active: growth inhibition [4] 101%

Cc1ccc(Nc2nc(NN=Cc3cccc([N+](=O)[O-])c3)nc(Nc3ccccc3)n2)c(C)c1
inactive: inhibition [2] 9% | inhibition [3] 4% | outcome [5] | outcome [6] | outcome [7] | outcome [8]
active: growth inhibition [1] 97% | growth inhibition [4] 91%

CC(C)(C)CC(=O)Nc1ccc(Nc2cc(-c3ccncc3)cc3ncc(C(N)=O)cc23)cc1
active: growth inhibition [1] 85% | growth inhibition [4] 97%
inactive: inhibition [2] 5% | inhibition [3] 7% | outcome [5] | outcome [6] | outcome [7] | outcome [8]

O=[N+]([O-])c1cccc(CNC2CCN(Cc3ccc(Cl)c(Cl)c3)CC2)c1
active: growth inhibition [1] 71% | growth inhibition [4] 100%
inactive: inhibition [2] 5% | inhibition [3] 3% | outcome [5] | outcome [6] | outcome [7] | outcome [8]

COc1ccc(Cl)cc1NC(=O)C(C)N1CCN(S(=O)(=O)c2ccccc2F)CC1 (centres undefined)
inactive: inhibition [2] 5% | inhibition [3] 4% | outcome [5] | outcome [6] | outcome [7] | outcome [8]
active: growth inhibition [1] 66% | growth inhibition [4] 93%

NC(N)=Nc1ccc(NC(=O)Nc2ccc(N=C(N)N)cc2)cc1
active: growth inhibition [1] 74% | growth inhibition [4] 85%
inactive: inhibition [2] -5% | inhibition [3] 1% | outcome [5] | outcome [6] | outcome [7] | outcome [8]

O=C(NC1CCN(Cc2ccsc2)CC1)c1ccc(-c2cccc(C(F)(F)F)c2)s1
inactive: growth inhibition [1] 3% | inhibition [2] 48% | inhibition [3] -2% | outcome [5] | outcome [6] | outcome [7] | outcome [8]
active: growth inhibition [4] 88%

O=S(=O)(NCCN1CCCC1)c1cccc(-c2ccc(CNCc3ccsc3)cc2)c1
inactive: growth inhibition [1] 31% | inhibition [2] 33% | inhibition [3] 6% | outcome [5] | outcome [6] | outcome [7] | outcome [8]
active: growth inhibition [4] 101%

O=C1CC(C(=O)Nc2cccc(-c3cccc(-c4nc5ccccc5[nH]4)c3)c2)c2ccccc2N1 (centres undefined)
active: growth inhibition [4] 84%
inactive: growth inhibition [1] 32% | inhibition [2] 0% | inhibition [3] 1% | outcome [5] | outcome [6] | outcome [7] | outcome [8]

CCCCOc1ccc(N2C(N)=NC(N)=NC2(C)C)cc1
inactive: growth inhibition [1] 3% | inhibition [2] 16% | inhibition [3] 6% | outcome [5] | outcome [6] | outcome [7] | outcome [8]
active: growth inhibition [4] 97%

O=C(Nc1ccc(C(F)(F)F)cc1)Nc1cccc([N+](=O)[O-])c1
inactive: inhibition [2] 20% | inhibition [3] 4% | outcome [5] | outcome [6] | outcome [7] | outcome [8]
active: growth inhibition [1] 98% | growth inhibition [4] 101%

O=c1c2c([nH]c3cc(Cl)ccc13)CCCC2
inactive: inhibition [2] 33% | inhibition [3] 2% | outcome [5] | outcome [6] | outcome [7] | outcome [8]
active: growth inhibition [1] 73% | growth inhibition [4] 96%

NC(N)=Nc1nc(-c2ccc(N=C(N)N3CCC[C@H]3CN3CCCC3)cc2)cs1
inactive: inhibition [2] 6% | inhibition [3] 1% | outcome [5] | outcome [6] | outcome [7] | outcome [8]
active: growth inhibition [1] 66% | growth inhibition [4] 82%

COc1ccc2nccc(NN=Cc3cccc(F)c3)c2c1
inactive: inhibition [2] 13% | inhibition [3] 2% | outcome [5] | outcome [6] | outcome [7] | outcome [8]
active: growth inhibition [1] 65% | growth inhibition [4] 102%

Cc1cccc2[nH]c(-c3cccc(-c4ccc(NC(=O)C(=O)c5cccn5C)cc4)c3)nc12
inactive: growth inhibition [1] 46% | inhibition [2] 45% | inhibition [3] -1% | outcome [5] | outcome [6] | outcome [7] | outcome [8]
active: growth inhibition [4] 101%

CCCN(CCC)C(=O)c1cc(C(=O)N[C@@H](Cc2ccccc2)[C@H](O)CNC(C)(C)c2cccc(OC)c2)cc(N2CCCCS2(=O)=O)c1
active: growth inhibition [1] 74% | growth inhibition [4] 99%
inactive: inhibition [2] 16% | inhibition [3] -3% | outcome [5] | outcome [6] | outcome [7] | outcome [8]

Cc1cccc(Cl)c1Nc1nnc(-c2cccc(C(=O)NC[C@@H]3CC[C@H]4C[C@@H]3C4(C)C)c2)o1
active: growth inhibition [1] 69% | growth inhibition [4] 85%
inactive: inhibition [2] 2% | inhibition [3] -3% | outcome [5] | outcome [6] | outcome [7] | outcome [8]

OC(CNc1ccnc(Nc2cccc(Cl)c2)n1)c1cccc(F)c1 (centres undefined)
active: growth inhibition [4] 90%
inactive: growth inhibition [1] 29% | inhibition [2] 16% | inhibition [3] 3% | outcome [5] | outcome [6] | outcome [7] | outcome [8]

Cc1cccc(C(=O)N2CCN(Cc3cccc(NC(=O)c4ccco4)c3)CC2)c1
inactive: inhibition [2] 7% | inhibition [3] 1% | outcome [5] | outcome [6] | outcome [7] | outcome [8]
active: growth inhibition [1] 79% | growth inhibition [4] 94%

Cc1ccccc1CN1CCCN(Cc2ccc(C(=O)Nc3ccc(Cl)cc3)cc2)CC1
inactive: growth inhibition [1] 15% | inhibition [2] 48% | inhibition [3] 3% | outcome [5] | outcome [6] | outcome [7] | outcome [8]
active: growth inhibition [4] 93%

O=C(NCCNc1ccnc2cc(Cl)ccc12)c1ccccc1F
active: growth inhibition [1] 98% | growth inhibition [4] 99%
inactive: inhibition [2] 30% | inhibition [3] 0% | outcome [5] | outcome [6] | outcome [7] | outcome [8]

O=C(Nc1cccc(-c2ccc(-c3nc4ccc(F)cc4[nH]3)cc2)c1)Nc1ccc(Cl)c(Cl)c1
active: inhibition [2] 79% | growth inhibition [4] 100%
inactive: growth inhibition [1] 49% | inhibition [3] 3% | outcome [5] | outcome [6] | outcome [7] | outcome [8]
